Test results reported in ChEMBL document CHEMBL1157539, “Thousands of chemical starting points for antimalarial lead identification” (Nature, 2010).
Several values for one entry are separate records, joined by “and”; a condition that tells them apart may be missing. Equal values may be shown once.

Test system: Plasmodium falciparum
Assay: GSK_TCMDC: Inhibition of Plasmodium falciparum Dd2 in whole red blood cells, using parasite LDH activity as an index of growth. Test compounds present at 2uM
Assay type: functional

Structure (SMILES) | Inhibition
O=C(NC1CCC(CN2CCC(c3c[nH]c4ccccc34)CC2)CC1)c1cc(-c2ccccc2)c(C(F)(F)F)s1 (stereo not drawn) | 100%
CN(C)CCCOc1ccc(CN2CCC(c3c[nH]c4ccc(NCC5CCCCC5)cc34)CC2)cc1.O=C(O)C(F)(F)F | 99%
Cc1cccc2c(C3CCN(CC4CCC(NC(=O)/C=C/c5ccc(Cl)c(Cl)c5)CC4)CC3)c[nH]c12 (stereo not drawn) | 49%
CCCc1c(C(=O)NC2CCC(CN3CCC(c4c[nH]c5ccccc45)CC3)CC2)cnn1-c1ccccc1 (stereo not drawn) | 7%
COC(=O)c1ccc(C[C@@H](C)NC[C@H](O)c2cccc(C(F)(F)F)c2)cc1.Cl | 93%
CC(C)CNCc1ccc(-c2cccc(CN(C(=O)CCC3CCCC3)C3CCN(Cc4ccccc4)CC3)c2)cc1.O=C(O)C(F)(F)F | 92%
CCOC(=O)c1c(C)n(C2CCCCC2)c2cc(Br)c(O)cc12 | 71%
COc1cc(C=CC(=O)N2CCC(CN3CCC(c4c[nH]c5ccccc45)CC3)CC2)cc(OC)c1 | 8%
CCCCCCCc1cc(O)c2c3c(c(=O)oc2c1)CN(C)CC3 | 100%
Cc1nc2ccccc2n1C1CC2CCC(C1)N2Cc1nccn1-c1ccccc1.O=C(O)C(F)(F)F (stereo not drawn) | 96%
Cc1c(C)c2c(c(C)c1O)CC[C@@](C)(C(=O)NC1CCC(CN3CCC(c4c[nH]c5ccccc45)CC3)CC1)O2 (stereo partly drawn) | 57%
O=C(NC1CCN(CCc2c[nH]c3ccc(F)cc23)CC1)c1ncc(-c2ccccc2)[nH]1.O=C(O)C(F)(F)F | 69%
CC(C)CNCc1ccc(-c2cccc(CN(C(=O)Nc3ccccc3)C3CCN(Cc4ccccc4)CC3)c2)cc1.O=C(O)C(F)(F)F | 95%
O=C(/C=C/c1ccc(Cl)c(Cl)c1)N1CCC(CN2CCC(c3c(-c4ccccc4)[nH]c4ccccc34)CC2)CC1 | 99%
CCCCCCc1cc(O)c2c3c(c(=O)oc2c1)CCN(C)C3 | 66%
COc1ccc(C2CNCc3c2cc(OC)c(OC)c3Cl)cc1.Cl (stereo not drawn) | 3%
O=C(C=C1c2ccccc2-c2ccccc21)NC1CCC(CN2CCC(c3c[nH]c4ccccc34)CC2)CC1 (stereo not drawn) | 64% and 67%

Structure (SMILES) | Inhibition
CC(=O)Nc1ccc(CN2CCC(N(C)c3cc(NC(=O)c4ccc(F)cc4)ccn3)CC2)cc1.O=C(O)C(F)(F)F | 5%
CC[C@H]1CN2CC[C@@H]1C[C@H]2[C@H](O)c1cc(N2CCC(N3CCCCC3)CC2)nc2ccc(OC)cc12 | 77%
Cc1c(C)c2c(c(C)c1O)CC[C@](C)(C(=O)NC1CCC(CN3CCC(c4c[nH]c5ccccc45)CC3)CC1)O2 (stereo partly drawn) | 98% and 48%
CNC(=O)c1ccc2[nH]cc(C3CCN(CC4CCC(NC(=O)/C=C/c5ccccc5Cl)CC4)CC3)c2c1 (stereo not drawn) | 19%
Clc1ccc2nccc(N3CCC(CN4CCC(c5c[nH]c6ccccc56)CC4)CC3)c2c1.O=C(O)C(F)(F)F | 81%
O=C(Nc1ccc(Oc2ccccc2)cc1)N1CCC(CN2CCC(c3c[nH]c4ccccc34)CC2)CC1 | 59%
CCN(CC)CCN1C(=O)C(O)(c2ccccc2Cl)c2c1cc(C#N)cc2C(F)(F)F (stereo not drawn) | 19%
CC(=O)Nc1ccc(CN2CCC(N(C)c3cc(NC(=O)c4cccc(F)c4)ccn3)CC2)cc1.O=C(O)C(F)(F)F | 0%
Br.Cc1ccccc1C1=CCN(CCCN2c3ccccc3Sc3ccc(Cl)cc32)CC1 | 30%
O=C(Cc1c(-c2ccccc2)[nH]c2ccccc12)NC1CCC(CN2CCC(c3c[nH]c4ccccc34)CC2)CC1 (stereo not drawn) | 75%
COCCNCc1ccc(-c2ccc(CN(C(=O)NC3CCCCC3)C3CCN(Cc4ccccc4)CC3)cc2)cc1.O=C(O)C(F)(F)F | 84%
CN1CC=C(c2c[nH]c3ccc(Sc4ccccc4)cc23)CC1.O=C(O)/C=C/C(=O)O | 99%
CC[C@H]1CN2CC[C@H]1C[C@H]2[C@H](O)c1cc(-c2ccccc2C)nc2ccc(OC)cc12.Cl | 98%
O=C(NC1CCN(CC2(c3ccc(Cl)cc3)CCC2)CC1)c1cc[nH]n1 | 43%
CC[C@H]1CN2CC[C@H]1C[C@@H]2[C@@H](O)c1ccnc2ccccc12 | 20%
O=C(Nc1ccc(Oc2ccccc2)cc1)NC1CCC(CN2CCC(c3c[nH]c4ccccc34)CC2)CC1 (stereo not drawn) | 97%
